Records with an inconclusive call do not appear. Active and inactive are the calls of the source. Calls come from the whole dose curve; as a rule, active = well fitted curve in the direction sought with a large enough effect; inconclusive = small, poorly fitted or top-dose-only effect, or another doubt; inactive = no such curve, though single readings can be large; an effect the other way counts as inactive or inconclusive.

The nature of test [1]: qHTS of pediatric cancer cell lines to identify multiple opportunities for drug repurposing: Primary screen for RD cells (AID 1347104). Note: nearly all actives have a fitted effect of over 55% in size. Note: potency is the fitted concentration of half-maximal effect. Summed up: (§1)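 Cells seeded at 500-1,000 cells/well in growth media, rested 5 hours at 37 degrees C, 5% CO2, then dosed; MIPE compounds at 11-point (from 0.78 nM) and NPC at 8-point (from 0.59 nM) final concentrations. Viability by CellTiter-Glo luminescence after 48 hours.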
A general note: qHTS replaces the single test concentration by a dilution series.

Test [2] can be described thus: qHTS of pediatric cancer cell lines to identify multiple opportunities for drug repurposing: Primary screen for control Hh wild type fibroblast cells (AID 1347106). Note: nearly all actives have a fitted effect of over 55% in size. Note: potency is the fitted concentration of half-maximal effect. In a few lines: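 Cells (500-1,000/well) in growth media were settled 5 h at 37 degrees C, then given compounds for 48 h. Viability was read as CellTiter-Glo luminescence. Primary runs used MIPE at 11 points (0.78 nM-46 µM) and NPC at 8 points (0.59 nM-46 µM); follow-ups used 11 points.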

A short description of test [3]: qHTS of pediatric cancer cell lines to identify multiple opportunities for drug repurposing: Primary screen for Rh30 cells (AID 1347107). Note: nearly all actives have a fitted effect of over 75% in size. Note: potency is the fitted concentration of half-maximal effect. In a few lines: (§2)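 Viability after 48 h compound treatment at 37C, 500-1,000 cells/well, read as ATP luminescence with CellTiter-Glo. Primary screens used 11-point (MIPE, 0.78 nM-46 µM) or 8-point (NPC, 0.59 nM-46 µM) final concentrations; follow-up screens used 11-point dilutions.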

Test [4] is described as follows: qHTS of pediatric cancer cell lines to identify multiple opportunities for drug repurposing: Primary screen for Rh41 cells (AID 1347108). Note: nearly all actives have a fitted effect of over 70% in size. Note: potency is the fitted concentration of half-maximal effect. Summed up:
as §1

Test [5] in a line: qHTS of pediatric cancer cell lines to identify multiple opportunities for drug repurposing: Confirmatory screen for NB1643 cells (AID 1347109). Note: potency is the fitted concentration of half-maximal effect; nearly all actives have a fitted effect of over 45% in size. Summed up: as §2
Test [6] in a line: qHTS of pediatric cancer cell lines to identify multiple opportunities for drug repurposing: Confirmatory screen for A673 cells (AID 1347110).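 Note: potency is the fitted concentration of half-maximal effect; cells exposed to compound for 48 h before the viability read; nearly all actives have a fitted effect of over 65% in size.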 Summed up:
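Forty-eight-hour viability assay. Follow-up compounds ran at 11-point dilutions; positive control bortezomib at 2.3 uM final, neutral control DMSO.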

A short description of test [7]: qHTS of pediatric cancer cell lines to identify multiple opportunities for drug repurposing: Confirmatory screen for BT-12 cells (AID 1347112). Note: potency is the fitted concentration of half-maximal effect; nearly all actives have a fitted effect of over 55% in size. In a few lines:
as §2

A short description of test [8]: qHTS of pediatric cancer cell lines to identify multiple opportunities for drug repurposing: Confirmatory screen for LAN-5 cells (AID 1347113). Note: potency is the fitted concentration of half-maximal effect; nearly all actives have a fitted effect of over 65% in size. In a few lines:
as §2

Test [9] can be described thus: qHTS of pediatric cancer cell lines to identify multiple opportunities for drug repurposing: Confirmatory screen for NB-EBc1 cells (AID 1347115).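 Note: potency is the fitted concentration of half-maximal effect; cells exposed to compound for 48 h before the viability read; nearly all actives have a fitted effect of over 45% in size.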 Summed up:
as §2

Test [10] can be described thus: qHTS of pediatric cancer cell lines to identify multiple opportunities for drug repurposing: Confirmatory screen for BT-37 cells (AID 1347117).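 Note: potency is the fitted concentration of half-maximal effect; viability measured after 48 h of compound exposure; nearly all actives have a fitted effect of over 55% in size.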 In a few lines: as §2
Test [11] can be described thus: qHTS of pediatric cancer cell lines to identify multiple opportunities for drug repurposing: Confirmatory screen for TC32 cells (AID 1347118).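 Note: potency is the fitted concentration of half-maximal effect; cells exposed to compound for 48 h before the read; nearly all actives have a fitted effect of over 65% in size.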 Summed up:
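Measured quantity: luminescence from CellTiter-Glo, reflecting metabolically active TC32 cells following 48 h of compound. Curves came straight from multi-point titrations, with 8 or 11 points in primary and 11 in confirmatory screening.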

Test [12] in a line: qHTS of pediatric cancer cell lines to identify multiple opportunities for drug repurposing: Confirmatory screen for U-2 OS cells (AID 1347122). Note: potency is the fitted concentration of half-maximal effect; nearly all actives have a fitted effect of over 65% in size. In a few lines:
as §2

Test [13] is described as follows: qHTS of pediatric cancer cell lines to identify multiple opportunities for drug repurposing: Confirmatory screen for Rh41 cells (AID 1347123).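 Note: potency is the fitted concentration of half-maximal effect; 48 h compound exposure; nearly all actives have a fitted effect of over 60% in size.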 In a few lines: as §2
The nature of test [14]: qHTS of pediatric cancer cell lines to identify multiple opportunities for drug repurposing: Confirmatory screen for RD cells (AID 1347124). Summed up: as §2
The nature of test [15]: qHTS of pediatric cancer cell lines to identify multiple opportunities for drug repurposing: Confirmatory screen for OHS-50 cells (AID 1347128). In a few lines: as §2
A short description of test [16]: qHTS of pediatric cancer cell lines to identify multiple opportunities for drug repurposing: Primary screen for MG 63 (6-TG R) cells (AID 1347105). Note: nearly all actives have a fitted effect of over 50% in size. Summed up: as §1

`Nc1c[n+](N2CCOCC2)no1`: the Potency entry in test [1], in test [2], in test [3] and in test [4] was “inactive” each time.
Consider `CCO[C@H](Cc1ccc(OCCc2ccc(OS(C)(=O)=O)cc2)cc1)C(=O)O`, for which the Potency entry in [1], in test [2], in test [3] and in test [4] was “inactive” in each case.
Consider `CC(C)=CCNc1ncnc2c1ncn2[C@@H]1O[C@H](CO)[C@@H](O)[C@H]1O`, for which the Potency in [1] is 13.3 µM (active); in test [2] it was 8.41 µM (active); in [4], 6.68 µM (active).
With `CC(=O)[C@H]1CC[C@H]2[C@@H]3C=CC4=CC(=O)CC[C@@]4(C)[C@@H]3CC[C@]12C`, the Potency entry in [1], in test [2], in test [3] and in [4] was “inactive” throughout.
As for `CC(COc1ccccc1)NN` (stereo unspecified), the Potency entry in [1], in test [2], in [3] and in [4] was “inactive” in each case.
Take `Nc1c2ccccc2nc2ccccc12`: the Potency is 15 µM (active) in test [1]; 16.8 µM (active) in test [4]; 4.14 µM (active) in test [5]; 6.57 µM (active) in test [6]; 3.69 µM (active) in test [7]; 3.69 µM (active) in [8]. Besides, the Potency in test [9] was 6.57 µM (active); in test [10], 2.93 µM (active); in [11] it was 2.93 µM (active); in [12], 14.7 µM (active); in test [13], 16.5 µM (active); in test [14], 3.29 µM (active). Further, in test [15], the Potency was 3.69 µM (active).
For the molecule `OCc1c[nH]c2ccccc12`, the Potency entry in test [16] and in test [2] was “inactive” in each case.
Turning to `CCCCCCCCCCCC[N+](C)(C)Cc1ccccc1`, the Potency in test [1] is 9.44 µM (active); in test [3], 18.8 µM (active); in test [4], 21.1 µM (active).
Regarding `C/C(=N\O)[C@@H](C)NCC(C)(C)CN[C@H](C)/C(C)=N/O`, the Potency result in test [1], in test [2], in test [3] and in test [4] was “inactive” in each case.
Consider `O=C1Nc2ccccc2C1(c1ccc(O)cc1)c1ccc(O)cc1`, for which the Potency result in test [1] and in [3] was “inactive” each time.
As to `O=C(Oc1ccccc1)c1cccc(C(=O)Oc2ccccc2)c1`, the Potency entry in test [16], in [2] and in [3] was “inactive” each time.
Take `CCCCCC(=O)O[C@]1(C(C)=O)CC[C@H]2[C@@H]3CCC4=CC(=O)CC[C@]4(C)[C@H]3CC[C@@]21C`: the Potency result in test [16], in test [2] and in test [3] was “inactive” throughout.
On to `CC(CC1c2ccccc2CCc2ccccc21)CN(C)C` (stereo unspecified), for which the Potency result in test [16], in test [2], in test [3] and in test [4] was “inactive” in each case.
Take `CN(C)CCOC1=Cc2ccccc2Sc2ccc(Cl)cc21`: the Potency entry in test [16], in test [2], in test [3] and in [4] was “inactive” throughout.
Turning to `CN1[C@@H]2CC[C@H]1CC(NC(=O)n1c(=O)[nH]c3ccccc31)C2` (stereo partly specified), the Potency result in test [16], in [2], in [3] and in test [4] was “inactive” in each case.
For `CC(C(O)c1ccccc1)N(C)CCOC(c1ccccc1)c1ccccc1` (stereo unspecified), the Potency result in [16], in test [2], in [3] and in test [4] was “inactive” throughout.
Consider `Cc1ccc(CCn2c3c(c4cc(Cl)ccc42)CN(C)CC3)cn1`, for which the Potency entry in [16], in test [2], in [3] and in test [4] was “inactive” throughout.
In the case of `CCOC(=O)c1ccc(OCCN2C[C@H](O)[C@@H](O)[C@H](O)[C@H]2CO)cc1`, the Potency entry in [16], in [2], in [3] and in test [4] was “inactive” throughout.
For the molecule `Nc1cc(C(F)(F)F)ccc1S`, the Potency result in [16], in [2] and in test [3] was “inactive” each time.
As for `Cc1cccc(N(C)C(=S)Oc2ccc3c(c2)C2CCC3C2)c1` (stereo unspecified), the Potency entry in test [16], in test [2], in test [3] and in test [4] was “inactive” in each case.
Take `O=C(CCC1CCN(Cc2ccccc2)CC1)c1ccc2c(c1)NCCCC2`: the Potency result in test [16], in test [2], in test [3] and in test [4] was “inactive” each time.
As to `CC1c2ccccc2CN1NC(=O)c1ccc(Cl)c(S(N)(=O)=O)c1` (stereo unspecified), the Potency entry in [16], in test [2], in test [3] and in test [4] was “inactive” in each case.
As for `C/C(=C(/OCCOc1ccc(Cl)cc1)c1ccc(Cl)cc1Cl)n1ccnc1`, the Potency entry in test [16], in [2], in test [3] and in test [4] was “inactive” each time.
As for `CCOc1ccc(NS(=O)(=O)c2ccc(N)cc2)nn1`, the Potency result in [16], in test [2], in test [3] and in test [4] was “inactive” each time.

The values are drawn from PubChem BioAssay (NCATS).
